Laboratory results: PMC10480535

Target: MOB kinase activator 2 (UniProt Q70IA6)
Assay: cross-link between two proteins; cross-linking mass spectrometry; proximity labelling

Sequence of UniProt Q70IA6 (Q70IA6 whole entry): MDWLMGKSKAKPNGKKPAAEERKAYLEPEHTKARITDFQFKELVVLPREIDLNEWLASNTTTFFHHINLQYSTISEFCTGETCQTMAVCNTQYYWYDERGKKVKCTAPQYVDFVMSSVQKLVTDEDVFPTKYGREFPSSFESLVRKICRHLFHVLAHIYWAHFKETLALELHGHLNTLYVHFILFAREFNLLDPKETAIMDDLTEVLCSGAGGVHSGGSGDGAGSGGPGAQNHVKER

Flotillin-1, O75955
listed as a hit: yes
